In PubChem BioAssay (EPA / NIEHS):
Results filed as inconclusive are left out. More than one record can exist for a structure, and the calls need not agree. Activity calls are given as the source filed them. The calls were made as follows, unless noted: active = hit-call score of the fitted dose curve at least 0.9, where 1 is the maximum; inconclusive = response in the unintended direction; inactive = score below 0.9.

Target: human Peroxisome Proliferator-activated Receptor alpha (PPARa), PPARA (gene 5465) (UniProt Q07869)
Sequence (Q07869 whole entry, looked up): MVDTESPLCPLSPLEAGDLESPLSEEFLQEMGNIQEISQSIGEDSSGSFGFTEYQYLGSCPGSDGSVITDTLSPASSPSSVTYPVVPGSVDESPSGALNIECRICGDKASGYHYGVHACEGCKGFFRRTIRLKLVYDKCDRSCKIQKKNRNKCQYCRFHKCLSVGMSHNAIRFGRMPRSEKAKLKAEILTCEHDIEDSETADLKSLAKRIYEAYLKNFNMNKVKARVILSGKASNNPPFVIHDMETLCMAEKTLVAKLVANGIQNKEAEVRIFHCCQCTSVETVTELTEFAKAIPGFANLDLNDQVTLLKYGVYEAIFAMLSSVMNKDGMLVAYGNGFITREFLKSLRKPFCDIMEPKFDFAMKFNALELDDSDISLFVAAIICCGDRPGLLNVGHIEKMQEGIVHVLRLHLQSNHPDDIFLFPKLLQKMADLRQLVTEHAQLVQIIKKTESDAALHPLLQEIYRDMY
Test: ATG_PPARa_TRANS: Attagene TRANS-FACTORIAL HepG2 Assay for human Peroxisome Proliferator-activated Receptor alpha (PPARa) (AID 2283001);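 as to AC50: potency for gain of reporter signal over DMSO so agonist or activator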
Details: not given
Procedure, shortened: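 Cells (HepG2) are transfected with multiple reporter transcription units, exposed to chemical for 24 h, then total RNA is reverse-transcribed and amplified. Labelled products are quantified by capillary electrophoresis; induction is referenced to DMSO.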
For `CCCCCCCCCCCCCCO`, the outcome was “inactive”. In the case of `S=P(N1CC1)(N1CC1)N1CC1`, the outcome is reported as “inactive”. In the case of `O=C(O)c1ccc2c(c1)nc(C(=O)NC1CCN(C3CC3)CC1)n2Cc1cc(-c2ccc(Cl)s2)on1`, the outcome is reported as “inactive”. With `Cc1cccc(O)c1C` the outcome was “inactive”. In the case of `FC(F)(F)C(F)(F)C(F)(F)C(F)(F)C(F)(F)C(F)(F)I`, the outcome is reported as “inactive”. In the case of `O=C(N[C@H](CO)[C@H](O)c1ccc([N+](=O)[O-])cc1)C(Cl)Cl`, the outcome is reported as “inactive”. For `O=C(O)c1cccc(C(=O)O)c1`, the outcome was “inactive”. In the case of `CC(C)CCCCCCOC(=O)C1CCCCC1C(=O)OCCCCCCC(C)C` (stereo unspecified), the outcome is reported as “inactive”. For `c1ccc2cc3ccccc3cc2c1`, the outcome was “inactive”. For `CC(C)c1nnc2ccc(-c3ocnc3-c3cc(F)ccc3F)cn12`, the outcome was “inactive”. For `Cc1ncc([C@@H](CCCCCCc2ccc3c(n2)NCCC3)CC(=O)O)cn1`, the AC50 was 19.8 µM (active). In the case of `OCc1c[nH]c2ccccc12`, the outcome is reported as “inactive”. In the case of `O=C(O)c1cccc(C[C@@H]2COc3ccc(OCc4nc5cc(F)ccc5s4)cc3[C@@H]2O)c1`, the outcome is reported as “inactive”. In the case of `CCCC(CCC)C(=O)O`, the outcome is reported as “inactive”. With `C=CCc1cc(S(=O)(=O)c2ccc(O)c(CC=C)c2)ccc1O` the outcome was “inactive”. For `CCCCCCCCCCCCCCCCOS(=O)(=O)O`, the AC50 was 9.15 µM (active). For `CC1(C)C(=O)N(Cl)C(=O)N1Cl`, the outcome was “inactive”. For `CCCCCCCCCC`, the outcome was “inactive”. With `O=C(O)CO` the outcome was “inactive”.

Target: human Peroxisome Proliferator-activated Receptor delta (PPARd), PPARD (gene 5467) (UniProt Q03181)
Sequence (Q03181 whole entry, looked up): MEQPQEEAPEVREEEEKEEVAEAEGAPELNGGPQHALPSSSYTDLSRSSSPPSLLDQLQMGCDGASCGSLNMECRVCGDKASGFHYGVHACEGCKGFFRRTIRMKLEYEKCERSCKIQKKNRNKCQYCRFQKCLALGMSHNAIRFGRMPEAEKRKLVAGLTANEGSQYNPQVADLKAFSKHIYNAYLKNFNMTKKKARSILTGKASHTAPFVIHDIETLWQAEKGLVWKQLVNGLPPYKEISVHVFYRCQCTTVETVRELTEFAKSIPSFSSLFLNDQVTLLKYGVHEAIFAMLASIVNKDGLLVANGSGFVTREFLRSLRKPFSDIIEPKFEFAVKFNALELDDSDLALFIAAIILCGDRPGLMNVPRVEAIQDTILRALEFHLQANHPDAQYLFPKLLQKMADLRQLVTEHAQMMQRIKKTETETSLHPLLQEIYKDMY
Test: ATG_PPARd_TRANS: Attagene TRANS-FACTORIAL HepG2 Assay for human Peroxisome Proliferator-activated Receptor delta (PPARd) (AID 2283002)
Details: not given
Procedure, shortened: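 HepG2 cells transiently transfected with multiplexed GAL4-UAS reporter units and exogenous chimeric NR-Gal4 proteins; 24 h compound exposure. Reporter mRNA measured by RT-PCR, 6-FAM labelling, HpaI digestion and capillary electrophoresis; gain of signal versus DMSO.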
For `O=C1CN(N=Cc2ccc([N+](=O)[O-])o2)C(=O)N1`, the outcome was “inactive”. For `O=C(NO)C1(NS(=O)(=O)c2ccc(Oc3ccc(F)cc3)cc2)CCOCC1`, the outcome was “inactive”. In the case of `OC(O)(C(F)C(O)(O)C(F)(F)F)C(F)(F)F`, the outcome is reported as “inactive”.

Read-out: Intercellular Adhesion Molecule 1 (ICAM1), ICAM1 (gene 3383)
Test: BSK_3C_ICAM1: BioMAP Diversity Plus: 3C Assay for Intercellular Adhesion Molecule 1 (ICAM1) Biomarker Activity (AID 2283003; active = hit-call score of the fitted dose curve at least 0.9, where 1 is the maximum; inactive = score below 0.9)
Details: primary human endothelial cells (HUVEC); actives raise or lower the signal
Procedure, shortened: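 ELISA readout of ICAM1 in human umbilical vein endothelial cells in the 3C system, taken 24 h post-dose. Gain or loss of signal versus DMSO was fitted in both directions, with SRB total-protein staining run in parallel.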
For `OC[C@H]1O[C@@](CO)(O[C@H]2O[C@H](CO)[C@@H](O)[C@H](O)[C@H]2O)[C@@H](O)[C@@H]1O`, the outcome was “inactive”. With `CCCc1ccccc1` the outcome was “inactive”. For `c1ccc2c(c1)-c1cccc3c1c-2cc1ccccc13`, the outcome was “inactive”. In the case of `O=C(NO)C1(NS(=O)(=O)c2ccc(Oc3ccc(F)cc3)cc2)CCOCC1`, the outcome is reported as “inactive”. With `FC(F)(F)COC(OCC(F)(F)F)OCC(F)(F)F` the outcome was “inactive”. For `OC(O)(C(F)C(O)(O)C(F)(F)F)C(F)(F)F`, the outcome was “inactive”. For `CNC(C)=O`, the outcome was “inactive”. For `NC(=O)N1c2ccccc2C=Cc2ccccc21`, the outcome was “inactive”.

Target: human Retinoic Acid Receptor beta (RARb), RARB (gene 5915) (UniProt P10826)
Sequence (P10826 whole entry, looked up): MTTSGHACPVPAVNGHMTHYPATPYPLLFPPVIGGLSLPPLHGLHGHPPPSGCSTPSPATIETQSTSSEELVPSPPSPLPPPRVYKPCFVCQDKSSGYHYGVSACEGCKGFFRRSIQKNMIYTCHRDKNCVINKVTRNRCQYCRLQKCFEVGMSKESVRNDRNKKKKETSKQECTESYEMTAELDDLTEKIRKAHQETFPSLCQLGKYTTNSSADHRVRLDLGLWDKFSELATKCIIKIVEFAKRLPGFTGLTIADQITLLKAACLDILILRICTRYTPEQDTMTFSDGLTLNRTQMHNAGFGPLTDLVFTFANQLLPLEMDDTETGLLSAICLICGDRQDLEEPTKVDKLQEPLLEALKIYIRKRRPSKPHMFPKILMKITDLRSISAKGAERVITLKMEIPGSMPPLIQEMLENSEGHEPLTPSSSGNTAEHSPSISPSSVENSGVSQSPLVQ
Test: ATG_RARb_TRANS: Attagene TRANS-FACTORIAL HepG2 Assay for human Retinoic Acid Receptor beta (AID 2283004)
Details: not given
Procedure, shortened: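 HepG2, transient MRTU transfection, NR–Gal4 chimera, 24 h treatment; RT-PCR plus CE fluorescence detection of reporter mRNA; gain of signal vs DMSO.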
With `OC[C@H]1O[C@@](CO)(O[C@H]2O[C@H](CO)[C@@H](O)[C@H](O)[C@H]2O)[C@@H](O)[C@@H]1O` the outcome was “inactive”. With `Cc1cccc(O)c1C` the outcome was “inactive”. For `O=C(O)c1cccc(C(=O)O)c1`, the outcome was “inactive”. With `CC(C)CCCCCCOC(=O)C1CCCCC1C(=O)OCCCCCCC(C)C` (stereo unspecified) the outcome was “inactive”. With `c1ccc2cc3ccccc3cc2c1` the outcome was “inactive”. With `CC(C)c1nnc2ccc(-c3ocnc3-c3cc(F)ccc3F)cn12` the outcome was “inactive”. With `O=C(NO)C1(NS(=O)(=O)c2ccc(Oc3ccc(F)cc3)cc2)CCOCC1` the outcome was “inactive”. For `FC(F)(F)COC(OCC(F)(F)F)OCC(F)(F)F`, the outcome was “inactive”. In the case of `OC(O)(C(F)C(O)(O)C(F)(F)F)C(F)(F)F`, the outcome is reported as “inactive”. With `NC(=O)N1c2ccccc2C=Cc2ccccc21` the outcome was “inactive”. In the case of `O=C(O)CO`, the outcome is reported as “inactive”.

Target: Retinoic acid receptor alpha (Homo sapiens) (UniProt P10276)
Sequence (P10276 whole entry, looked up): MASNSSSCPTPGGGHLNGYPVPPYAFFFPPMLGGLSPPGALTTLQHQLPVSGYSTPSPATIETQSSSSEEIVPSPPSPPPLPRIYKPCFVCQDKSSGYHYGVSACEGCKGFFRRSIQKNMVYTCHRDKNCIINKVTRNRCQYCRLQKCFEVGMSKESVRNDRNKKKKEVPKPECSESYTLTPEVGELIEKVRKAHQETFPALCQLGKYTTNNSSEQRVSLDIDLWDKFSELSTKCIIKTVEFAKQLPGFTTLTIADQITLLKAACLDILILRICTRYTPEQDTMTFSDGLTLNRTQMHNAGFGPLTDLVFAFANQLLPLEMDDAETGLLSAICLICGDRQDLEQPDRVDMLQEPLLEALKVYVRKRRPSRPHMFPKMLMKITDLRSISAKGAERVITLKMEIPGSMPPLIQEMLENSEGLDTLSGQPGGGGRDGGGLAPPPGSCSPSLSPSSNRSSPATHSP
Test: ATG_RARa_TRANS: Attagene TRANS-FACTORIAL HepG2 Assay for human Retinoic Acid Receptor alpha (RARa) (AID 2283005)
Details: not given
Procedure, shortened: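 HepG2 cells transiently transfected with multiple reporter units expressing chimeric RARα-GAL4 fusion, with GAL4-UAS-driven reporters. After 24 h compound exposure, reporter mRNA induction quantified by RT-PCR and capillary electrophoresis with fluorescent labeling; gain-of-signal fitted relative to DMSO control.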
With `S=P(N1CC1)(N1CC1)N1CC1` the outcome was “inactive”. With `Cc1cccc(O)c1C` the outcome was “inactive”. For `O=C(O)c1cccc(C(=O)O)c1`, the outcome was “inactive”. In the case of `CC(C)c1nnc2ccc(-c3ocnc3-c3cc(F)ccc3F)cn12`, the outcome is reported as “inactive”. In the case of `c1ccc2c(c1)-c1cccc3c1c-2cc1ccccc13`, the outcome is reported as “inactive”. In the case of `OCc1c[nH]c2ccccc12`, the outcome is reported as “inactive”. With `FC(F)(F)COC(OCC(F)(F)F)OCC(F)(F)F` the outcome was “inactive”. For `NC(=O)N1c2ccccc2C=Cc2ccccc21`, the outcome was “inactive”. For `O=C(O)CO`, the outcome was “inactive”.

Read-out: not listed separately
Test: BSK_3C_Proliferation: Cell Proliferation Assessment in the BioMAP Diversity Plus: 3C Assay (AID 2283006; active = hit-call score of the fitted dose curve at least 0.9, where 1 is the maximum; inactive = score below 0.9;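 as to AC50: potency may reflect either rise or fall in cell number versus DMSO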)
Details: primary human endothelial cells (HUVEC)
Procedure, shortened: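 Proliferation as total protein: sulforhodamine B (0.1%) stain of TCA-fixed subconfluent human umbilical vein endothelial cells, absorbance 560 nm, 48 h after dosing. Activity fitted in both directions against DMSO baseline.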
With `S=P(N1CC1)(N1CC1)N1CC1` the AC50 was 13.1 µM (active). With `OC[C@H]1O[C@@](CO)(O[C@H]2O[C@H](CO)[C@@H](O)[C@H](O)[C@H]2O)[C@@H](O)[C@@H]1O` the outcome was “inactive”. With `O=C(O)c1ccc2c(c1)nc(C(=O)NC1CCN(C3CC3)CC1)n2Cc1cc(-c2ccc(Cl)s2)on1` the outcome was “inactive”. With `Cc1cccc(O)c1C` the outcome was “inactive”. In the case of `FC(F)(F)C(F)(F)C(F)(F)C(F)(F)C(F)(F)C(F)(F)I`, the outcome is reported as “inactive”. With `O=C(O)c1cccc(C(=O)O)c1` the outcome was “inactive”. In the case of `CC(C)CCCCCCOC(=O)C1CCCCC1C(=O)OCCCCCCC(C)C` (stereo unspecified), the outcome is reported as “inactive”. For `CCCc1ccccc1`, the outcome was “inactive”. In the case of `O=C1CN(N=Cc2ccc([N+](=O)[O-])o2)C(=O)N1`, the AC50 is reported as 13.6 µM (active). In the case of `c1ccc2cc3ccccc3cc2c1`, the outcome is reported as “inactive”. In the case of `CC(C)c1nnc2ccc(-c3ocnc3-c3cc(F)ccc3F)cn12`, the outcome is reported as “inactive”. With `c1ccc2c(c1)-c1cccc3c1c-2cc1ccccc13` the outcome was “inactive”. In the case of `O=C(NO)C1(NS(=O)(=O)c2ccc(Oc3ccc(F)cc3)cc2)CCOCC1`, the outcome is reported as “inactive”. For `Cc1ncc([C@@H](CCCCCCc2ccc3c(n2)NCCC3)CC(=O)O)cn1`, the AC50 was 2.14 µM (active). In the case of `OCc1c[nH]c2ccccc12`, the AC50 is reported as 9.76 µM (active). For `O=C(O)c1cccc(C[C@@H]2COc3ccc(OCc4nc5cc(F)ccc5s4)cc3[C@@H]2O)c1`, the outcome was “inactive”. In the case of `FC(F)(F)COC(OCC(F)(F)F)OCC(F)(F)F`, the outcome is reported as “inactive”. For `CCCC(CCC)C(=O)O`, the outcome was “inactive”. With `C=CCc1cc(S(=O)(=O)c2ccc(O)c(CC=C)c2)ccc1O` the AC50 was 25.8 µM (active). In the case of `CCCCCCCCCCCCCCCCOS(=O)(=O)O`, the outcome is reported as “inactive”. In the case of `OC(O)(C(F)C(O)(O)C(F)(F)F)C(F)(F)F`, the AC50 is reported as 27.3 µM (active) and the outcome is reported as “inactive”. In the case of `CC1(C)C(=O)N(Cl)C(=O)N1Cl`, the outcome is reported as “inactive”. For `CNC(C)=O`, the outcome was “inactive”. With `NC(=O)N1c2ccccc2C=Cc2ccccc21` the outcome was “inactive”. For `CCCCCCCCCC`, the AC50 was 0.781 µM (active).
